Bioassay records as filed in PubChem BioAssay.
This is a sample that favours compounds with a hit; in the whole collection about 2.4% have one here.
D2 ag-1 = activates the human D2 dopamine receptor | P14416 | HEK293 T-REx D2 cells, calcium flux agonist mode | activation, % at 2 µM | actives 0.53% (n = 340,000);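 active means activation over 3 SD above normal in the single-dose calcium agonist read, cut at about 30% in these data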; further: 0% is about no effect
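Agonism is scored from calcium flux in a force-coupled, inducible HEK293 cell line expressing D2, read kinetically for 180 s after compound addition against dopamine controls.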
D2 ag-2 = human D2 receptor agonism in beta-arrestin assay | P14416 | actives 0.084% (n = 360,000) | AID 624465 | DiscoveRx PathHunter D2 beta-arrestin, luminescence, 90 min; 100% = 57 uM dopamine signal | activation, % (no concentration beside the values); in the data active means activation above about 40%; inconclusive means between about 15% and that limit
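DiscoveRx PathHunter D2 beta-arrestin cells (2,100/well) attached overnight, then compound-stimulated 90 min at 37 C in HBSS/10 mM HEPES/0.1% Tween-20 buffer; beta-galactosidase complementation read by luminescence after 1 h at ambient temperature. Dopamine 57 uM final (EC100) as control.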
D2 PAM-1 = human D2 receptor positive allosteric modulation; AID 624464; potentiation, % (test concentration not listed); actives 0.23% (n = 360,000); DiscoveRx D2 beta-arrestin cells, luminescence, 90 min; 100% = 57 uM dopamine signal; P14416; in the data active means potentiation above about 50%; inconclusive means mostly about 30% to 49%
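PathHunter beta-arrestin assay in DiscoveRx D2 cells. Compounds were added with an EC20 of dopamine (50 nM final) for 90 min at 37 deg C. Luminescence was read 1 h after detection reagent, with 57 uM dopamine as the EC100 control.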
D2 PAM-2 = D2 dopamine receptor (human) potentiation; P14416; HEK293 T-REx D2, calcium flux, EC20 dopamine potentiation; potentiation, % at 10 µM; actives 0.34% (n = 340,000); AID 485347;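 active means potentiation over 3 SD above the plate norm, cut at about 30% in these data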; further: 0% is about no effect
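Potentiation of an EC20 dopamine calcium response measured kinetically over 180 s, after a preceding 180 s compound-only read flagging agonists. Cells: inducible Hek293 Trex D2 line, 4000/well, cultured overnight at 30 C before dye loading.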
D2 antag = antagonists of human D2 dopamine receptor; P14416; HEK293 TREx D2 cells, calcium flux, dopamine EC80; inhibition, % at 10 µM; actives 2% (n = 340,000); in the data active means inhibition above about 30%; inactive means below that, where a call was filed; further: 0% is about no effect
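Compounds are added to dye-loaded, induced HEK293 T-REx cells coupled to calcium release via D2; after a 3 min kinetic read an EC80 dopamine stimulus is given and fluorescence is recorded for 3 more min.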
D3 arrestin ag = activates human D3 dopamine receptor beta-arrestin recruitment. DiscoveRx D3 beta-arrestin cells, luminescence, 90 min. actives 4% (n = 2,300). Potency, µM (titrated, usually from 76.9 µM), without a hit: top-dose activation, most hits filed as activators. shares compounds with D2 ag-1;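 further: potency means the concentration at half of the fitted maximal effect; 100% = dopamine control response; nearly all actives have a fitted effect of over 70% in size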
Target sequence (P35462 whole entry, looked up): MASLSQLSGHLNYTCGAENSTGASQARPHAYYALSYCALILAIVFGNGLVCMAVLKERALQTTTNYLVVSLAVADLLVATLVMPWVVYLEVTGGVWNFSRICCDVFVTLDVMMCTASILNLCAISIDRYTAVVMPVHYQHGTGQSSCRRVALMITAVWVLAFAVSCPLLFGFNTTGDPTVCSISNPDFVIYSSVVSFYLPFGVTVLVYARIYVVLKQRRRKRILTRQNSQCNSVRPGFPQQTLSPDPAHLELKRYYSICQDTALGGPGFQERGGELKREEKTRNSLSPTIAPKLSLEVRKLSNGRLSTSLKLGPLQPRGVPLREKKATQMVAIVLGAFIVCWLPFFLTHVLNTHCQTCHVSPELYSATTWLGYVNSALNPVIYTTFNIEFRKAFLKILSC
D2 ag-3 = D2 receptor agonism, beta-arrestin counterscreen; shares compounds with D2 ag-1; DiscoveRx PathHunter D2 beta-arrestin, luminescence, 90 min; response scale: percent relative to full dopamine signal; Potency, µM (doses to about 76.9 µM), without a hit: at the highest dose activation, usual class: activators; actives 5.9% (n = 2,300); AID 720507; further: potency means the concentration at half of the fitted maximal effect; % of control where 0% means no effect; nearly all actives have a fitted effect of over 70% in size
The depositor's hits bear a star; ? = inconclusive; . = no result shown. Unless noted, the call rests on the fitted dose curve; in most records, active means well fitted activation curve with a large enough effect; inconclusive means small, poorly fitted or top-dose-only effect; inactive means flat fitted curve, though single readings scatter.

SMILES | D2 ag-1 | D2 ag-2 | D2 PAM-1 | D2 PAM-2 | D2 antag | D3 arrestin ag | D2 ag-3
Cc1cc(=O)oc2c3c(cc(OCC(=O)NCc4ccco4)c12)OC(C)(C)CC3 | -1.5 | -3.0 | -11.0 | -11.1 | 14.2 | . | .
CCCCOc1ccc(-c2nnn(CC(=O)c3c[nH]c4ccccc34)n2)cc1 | 56.0* | 3.5 | 11.0 | -3.2 | 9.5 | 2.8% | -3.3%
Cc1cc(NC(=O)CCC(=O)N(c2ccccc2)C(C)C(=O)NC2CCCC2)no1 (stereo not drawn) | -1.0 | 3.7 | 3.8 | 2.9 | -9.6 | . | .
CCOC(=O)c1cc2c(c(-c3ccccc3)n1)[C@@H](CCO)N(S(=O)(=O)C(C)(C)C)C2 | . | 1.1 | . | . | . | . | .
COc1ccc(CNC(=O)NCc2ccc(OC)c(OC)c2)cc1OC | -0.4 | -4.5 | 0.6 | -8.1 | 3.2 | . | .
COCCCN(C(=O)Cc1csc(-c2cccc(Cl)c2)n1)c1c(N)n(Cc2ccccc2)c(=O)[nH]c1=O | 0.4 | -4.4 | -0.3 | 0.5 | 11.0 | . | .
COc1ccccc1N1CCN(S(=O)(=O)c2ccc(F)c(C(=O)Nc3ccc(C)c(F)c3)c2)CC1 | 0.0 | . | . | -9.8 | . | . | .
COc1ccc(Nc2cc3n(c(=O)n2)CCc2cc(OC)c(OC)cc2-3)cc1 | 0.5 | 1.1 | -4.4 | 6.5 | -8.2 | . | .
O=C(Nc1ccc(F)cc1)c1ccc2ncsc2c1 | -0.1 | 5.9 | -3.2 | -5.7 | 17.9 | . | .
CCOc1cccc(/C(O)=C2/C(=O)C(=O)N(Cc3cccnc3)C2c2ccco2)c1 (stereo not drawn) | 1.0 | -2.5 | -5.2 | -2.8 | -7.7 | . | .
CCN1CCN(S(=O)(=O)c2c[nH]c(C(=O)OC)c2)CC1 | 0.1 | -3.0 | -4.7 | 2.3 | -11.9 | . | .
CCOc1ccc(C=NCC(O)c2ccccc2)cc1 (stereo not drawn) | 20.8 | 3.0 | -7.3 | -2.3 | 12.9 | -3.8% | 1.3%
COc1cc(OC)c(OC)cc1CCC(C)NCCC(c1ccccc1)c1ccccc1 (stereo not drawn) | 50.0* | 13.6 | -39.2 | -17.6 | 49.2* | 2.6% | ?
CN1CCN(C(=S)c2cn(Cc3ccc(Br)cc3)c3ccccc23)CC1 | . | -7.6 | -11.4 | -4.1 | . | . | .
Cc1ccc2[nH]c(=O)c(CN(C(=O)c3cccc([N+](=O)[O-])c3)C(C)C)cc2c1 | 49.6* | -0.1 | -2.7 | -33.9 | -4.3 | -4.2% | -0.2%
CCCCN(CC)CCCNC(=O)CC1Oc2ccccc2NC1=O (stereo not drawn) | 80.7* | 52.7* | ? | -18.4 | 87.0* | ? | 50.1µM*
O=C(O)CNC(=O)c1ccccc1Br | 3.6 | 0.8 | -0.9 | 6.2 | 39.8* | -7.3% | -0.6%
O=C(Nc1ccccc1Cl)c1cc[n+](Cc2ccc([N+](=O)[O-])cc2)cc1 | 0.3 | -1.9 | -11.8 | 4.6 | -8.7 | . | .
Cc1[nH]nc2c1C(c1cccs1)C1=C(CC(C)(C)CC1=O)N2 (stereo not drawn) | 35.6* | -1.8 | 2.6 | -5.7 | 30.2* | -1.2% | -3.6%
O=C(c1ccc2c(=O)n(CCc3ccccc3)c(=O)[nH]c2c1)N1CCN(c2ccc(F)cc2)CC1 | -0.3 | 7.5 | 16.3 | -5.8 | 0.0 | . | .
C=C(C)c1cccc(C(C)(C)NC(=O)N2CCCC2)c1 | -0.1 | -2.4 | -9.3 | 13.3 | -8.7 | . | .
COC(=O)C(=Cc1ccncc1)c1cccc2ccccc12 | . | -1.2 | -13.2 | . | . | . | .
CCc1nnc(NC(=O)CSc2nnc(Cc3ccccc3)o2)s1 | -0.3 | 1.0 | 0.5 | -1.3 | 6.1 | . | .
Cc1cc(C)nc(N2CCN(c3nc(C)cc(C)n3)CC2)n1 | -1.4 | . | . | -5.2 | 0.3 | . | .
COc1ccc2c(c1O)C(=O)c1ccccc1C2=O | 0.1 | . | . | -5.8 | 3.7 | . | .
N#Cc1c(-c2ccc(F)cc2)cc(-c2cccnc2)nc1N | . | 0.1 | 2.0 | . | . | . | .
